Targets with a hit are over-represented here; the source holds about 8,800 in all. About 0.5% of all pairs of compound and target were hits.
Assays:
Assay in all cases: log2 fold change, soluble protein after heating vs DMSO (PISA); higher = thermal stabilisation; K562 lysate, 10 uM; active = over 0.2 and 3.5 SD of the protein, either way, in both replicates (recomputed)
[1] = compound: Cc1cn(-c2cc(NC(=O)c3ccc(C)c(Nc4nccc(-c5cccnc5)n4)c3)cc(C(F)(F)F)c2)cn1 [nilotinib]
Method in brief: (§1)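 Dounce homogenisation of K562 pellets in PBS pH 7.4 with 1 mM MgCl2 produced a crude extract, used at 1 mg/mL protein. Exposure to 10 μM compound lasted 30 min, and aliquots were then heated for 3 min across 48°C-58°C, pooled and brought to 0.5% NP-40 at 4°C. The supernatant after 21,000xg for 90 min was quantified by TMTpro 16plex LC-MS/MS with channel sums equalised. Duplicate values are given as log-two fold change in thermal stability relative to solvent controls.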

[2] = compound: Cc1nc(Nc2n[nH]c3c2CN(C(=O)N[C@H](CN(C)C)c2ccccc2)C3(C)C)c2sccc2n1
Method in brief: as §1

[3] = compound: Cc1nc(Nc2ncc(C(=O)Nc3c(C)cccc3Cl)s2)cc(N2CCN(CCO)CC2)n1 [dasatinib]
Method in brief: as §1

[4] = compound: Cc1ncc(-c2ccnc(Nc3ccc(S(C)(=O)=O)cc3)n2)n1C(C)C
Method in brief: as §1

[5] = compound: Cn1cc(-c2ccc3c(c2)CCN3C(=O)Cc2cccc(C(F)(F)F)c2)c2c(N)ncnc21
Method in brief: as §1

[6] = compound: Cn1cc(CNCC2CCN(c3ncc(C(=O)NO)cn3)CC2)c2ccccc21 [quisinostat]
Method in brief: as §1

[7] = compound: Cn1cncc1[C@@](N)(c1ccc(Cl)cc1)c1ccc2c(c1)c(-c1cccc(Cl)c1)cc(=O)n2C [tipifarnib]
Method in brief: as §1

[8] = compound: NC(=O)Nc1cc(-c2cccc(F)c2)sc1C(=O)N[C@H]1CCCNC1
Method in brief: as §1

[9] = compound: NC(=O)c1cnc(N[C@@H]2CCCC[C@@H]2N)nc1Nc1cccc(-n2nccn2)c1
Method in brief: as §1

[10] = compound: NC1(c2ccc(-c3nc4ccn5c(=O)[nH]nc5c4cc3-c3ccccc3)cc2)CCC1
Method in brief: as §1

Measured: log2 fold change

GAPVD1 isoform 6 (UniProt Q14C86)
inactive: [1] 0.006 | [2] 0.005 | [3] -0.05 | [4] -0.005 | [5] 0.044 | [6] -0.029 | [7] -0.02 | [8] 0.032 | [9] 0.013 | [10] 0.026

GALK1 isoform 2 (UniProt P51570)
inactive: [1] 0.01 | [2] -0.018 | [3] -0.024 | [4] -0.014 | [5] 0.03 | [6] -0.051 | [7] 0.002 | [8] 0.04 | [9] -0.033 | [10] -0.006

FIGNL1 (UniProt Q6PIW4)
Sequence of UniProt Q6PIW4 (Q6PIW4 whole entry, looked up): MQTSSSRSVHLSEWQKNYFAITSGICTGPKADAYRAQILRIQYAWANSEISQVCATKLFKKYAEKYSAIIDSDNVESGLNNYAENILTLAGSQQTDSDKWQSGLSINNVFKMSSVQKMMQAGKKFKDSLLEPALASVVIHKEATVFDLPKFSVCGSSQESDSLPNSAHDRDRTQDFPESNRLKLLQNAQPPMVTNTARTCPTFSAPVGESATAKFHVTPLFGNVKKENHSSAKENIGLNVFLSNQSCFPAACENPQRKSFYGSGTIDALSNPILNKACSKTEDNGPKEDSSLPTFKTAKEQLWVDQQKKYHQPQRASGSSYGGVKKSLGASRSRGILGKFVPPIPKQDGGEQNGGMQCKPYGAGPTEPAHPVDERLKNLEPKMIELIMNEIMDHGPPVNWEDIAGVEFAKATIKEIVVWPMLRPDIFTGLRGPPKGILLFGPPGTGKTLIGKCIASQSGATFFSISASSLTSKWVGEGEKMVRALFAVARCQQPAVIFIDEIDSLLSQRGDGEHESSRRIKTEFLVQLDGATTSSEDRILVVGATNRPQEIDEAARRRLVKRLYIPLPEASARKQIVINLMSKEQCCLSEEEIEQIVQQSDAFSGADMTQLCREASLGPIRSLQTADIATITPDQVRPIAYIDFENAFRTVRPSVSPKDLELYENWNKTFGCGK
inactive: [1] -0.011 | [2] 0.037 | [3] -0.101 | [4] 0.054 | [5] 0.068 | [6] -0.08 | [7] -0.044 | [8] 0.035 | [9] -0.02 | [10] -0.035

GATAD2A isoform 3 (UniProt Q86YP4)
inactive: [1] 0.041 | [2] 0.001 | [3] 0.006 | [4] -0.009 | [5] 0.001 | [6] -0.074 | [7] -0.009 | [8] 0.032 | [9] 0.002 | [10] -0.024

DSTN (UniProt P60981)
Sequence of UniProt P60981 (P60981 whole entry, looked up): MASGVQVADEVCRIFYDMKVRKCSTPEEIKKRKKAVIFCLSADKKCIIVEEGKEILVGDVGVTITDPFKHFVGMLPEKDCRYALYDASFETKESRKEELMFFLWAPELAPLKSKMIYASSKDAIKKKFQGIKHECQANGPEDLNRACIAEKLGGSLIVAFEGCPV
inactive: [1] 0.01 | [2] 0.012 | [3] -0.013 | [4] 0.009 | [5] 0.034 | [6] 0.045 | [7] -0.005 | [8] -0.022 | [9] 0.022 | [10] -0.008

FTSJ1 (UniProt Q9UET6)
inactive: [1] -0.013 | [2] -0.039 | [3] -0.016 | [4] -0.007 | [5] -0.007 | [6] -0.032 | [7] -0.054 | [8] 0.035 | [9] -0.001 | [10] 0.029

FREM2 (UniProt Q5SZK8)
inactive: [1] -0.108 | [2] 0.041 | [3] -0.071 | [4] -0.113 | [5] -0.014 | [6] -0.223 | [7] -0.168 | [8] 0.048 | [9] 0.059 | [10] 0.04

ERCC4 (UniProt Q92889)
inactive: [1] -0.047 | [2] -0.002 | [3] 0.01 | [4] -0.05 | [5] 0.033 | [6] -0.105 | [7] -0.007 | [8] 0.041 | [9] 0.027 | [10] -0.004

EPS8L2 (UniProt Q9H6S3)
inactive: [1] -0.011 | [2] 0.05 | [3] 0.051 | [4] -0.121 | [5] 0.053 | [6] 0.013 | [7] 0.013 | [8] 0.058 | [9] -0.01 | [10] 0.013

FAU (UniProt E9PR30)
inactive: [1] 0.006 | [2] 0.001 | [3] -0.018 | [4] 0.005 | [5] 0.052 | [6] 0.002 | [7] 0.046 | [8] -0.055 | [9] 0 | [10] -0.058

G6PD isoform 2 (UniProt P11413)
Sequence of UniProt P11413 (P11413 whole entry, looked up): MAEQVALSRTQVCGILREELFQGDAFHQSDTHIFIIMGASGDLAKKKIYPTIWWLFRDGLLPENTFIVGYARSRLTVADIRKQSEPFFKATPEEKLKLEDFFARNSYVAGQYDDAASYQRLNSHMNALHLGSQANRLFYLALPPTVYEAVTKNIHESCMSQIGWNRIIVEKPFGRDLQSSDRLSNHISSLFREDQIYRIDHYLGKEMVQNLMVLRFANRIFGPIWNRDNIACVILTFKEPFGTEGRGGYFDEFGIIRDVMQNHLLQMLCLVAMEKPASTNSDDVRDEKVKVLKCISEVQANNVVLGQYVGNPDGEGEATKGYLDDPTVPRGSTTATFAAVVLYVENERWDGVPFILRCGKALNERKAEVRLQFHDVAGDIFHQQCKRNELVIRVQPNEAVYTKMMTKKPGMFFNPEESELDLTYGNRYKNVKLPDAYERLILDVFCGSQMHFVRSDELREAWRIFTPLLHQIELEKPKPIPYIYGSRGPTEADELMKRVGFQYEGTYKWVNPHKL
inactive: [1] 0.013 | [2] -0.008 | [3] 0.01 | [4] -0.012 | [5] -0.01 | [6] -0.021 | [7] 0.016 | [8] 0.012 | [9] -0.035 | [10] 0.008

GEMIN5 (UniProt Q8TEQ6)
inactive: [1] -0.003 | [2] -0.001 | [3] -0.046 | [4] 0.001 | [5] 0.037 | [6] -0.102 | [7] 0.015 | [8] 0.031 | [9] 0.003 | [10] -0.027

DST (UniProt Q03001)
inactive: [1] -0.002 | [2] -0.035 | [3] -0.023 | [4] 0.045 | [5] -0.06 | [6] -0.118 | [7] 0.069 | [8] 0.022 | [9] 0.027 | [10] -0.107

DTYMK (UniProt P23919)
Sequence of UniProt P23919 (P23919 whole entry, looked up): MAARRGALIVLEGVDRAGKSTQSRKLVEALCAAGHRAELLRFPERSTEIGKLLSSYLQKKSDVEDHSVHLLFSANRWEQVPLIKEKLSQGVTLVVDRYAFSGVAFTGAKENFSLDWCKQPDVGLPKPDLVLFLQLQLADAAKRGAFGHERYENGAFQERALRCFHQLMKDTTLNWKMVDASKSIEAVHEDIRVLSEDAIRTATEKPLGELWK
inactive: [1] -0.003 | [2] 0.002 | [3] -0.072 | [4] -0.007 | [5] -0.025 | [6] -0.009 | [7] 0.017 | [8] 0.045 | [9] -0.024 | [10] -0.007

GCDH (UniProt Q92947)
Sequence of UniProt Q92947 (Q92947 whole entry, looked up): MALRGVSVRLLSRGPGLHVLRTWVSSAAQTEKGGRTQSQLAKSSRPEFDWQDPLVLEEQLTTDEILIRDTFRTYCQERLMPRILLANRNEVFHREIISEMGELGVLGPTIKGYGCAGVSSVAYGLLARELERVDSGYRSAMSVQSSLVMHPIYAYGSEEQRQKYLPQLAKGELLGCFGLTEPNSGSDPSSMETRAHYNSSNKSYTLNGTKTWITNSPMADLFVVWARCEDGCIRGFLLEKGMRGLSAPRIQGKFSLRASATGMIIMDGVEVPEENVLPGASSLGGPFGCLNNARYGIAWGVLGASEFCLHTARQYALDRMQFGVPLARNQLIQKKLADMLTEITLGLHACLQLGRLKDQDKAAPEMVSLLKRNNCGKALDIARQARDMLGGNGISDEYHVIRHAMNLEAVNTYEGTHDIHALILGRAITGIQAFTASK
inactive: [1] -0.018 | [2] -0.129 | [3] 0.024 | [4] -0.033 | [5] -0.022 | [6] -0.05 | [7] -0.018 | [8] -0.07 | [9] -0.021 | [10] -0.044

EMP3 (UniProt P54852)
Sequence of UniProt P54852 (P54852 whole entry, looked up): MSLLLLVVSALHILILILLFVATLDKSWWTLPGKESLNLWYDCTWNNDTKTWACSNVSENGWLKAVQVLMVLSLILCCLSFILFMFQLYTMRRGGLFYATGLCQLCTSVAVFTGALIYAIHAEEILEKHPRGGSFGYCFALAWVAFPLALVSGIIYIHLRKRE
inactive: [1] 0.007 | [2] 0.094 | [3] -0.046 | [4] 0.02 | [5] -0.046 | [6] -0.144 | [7] 0.031 | [8] 0.013 | [9] -0.035 | [10] -0.008

EEFSEC (UniProt P57772)
inactive: [1] 0.004 | [2] 0.01 | [3] -0.067 | [4] -0.03 | [5] 0.007 | [6] -0.043 | [7] -0.003 | [8] 0.052 | [9] 0 | [10] -0.019

EED, A0A5F9ZI63
inactive: [1] -0.019 | [2] 0.035 | [3] -0.022 | [4] -0.005 | [5] -0.027 | [6] 0 | [7] 0.006 | [8] 0.026 | [9] -0.006 | [10] -0.015

EMC7 (UniProt Q9NPA0)
inactive: [1] 0.047 | [2] -0.015 | [3] -0.022 | [4] 0.027 | [5] 0.001 | [6] -0.006 | [7] -0.014 | [8] -0.003 | [9] 0.014 | [10] -0.073

FPGT (UniProt O14772)
Sequence of UniProt O14772 (O14772 whole entry, looked up): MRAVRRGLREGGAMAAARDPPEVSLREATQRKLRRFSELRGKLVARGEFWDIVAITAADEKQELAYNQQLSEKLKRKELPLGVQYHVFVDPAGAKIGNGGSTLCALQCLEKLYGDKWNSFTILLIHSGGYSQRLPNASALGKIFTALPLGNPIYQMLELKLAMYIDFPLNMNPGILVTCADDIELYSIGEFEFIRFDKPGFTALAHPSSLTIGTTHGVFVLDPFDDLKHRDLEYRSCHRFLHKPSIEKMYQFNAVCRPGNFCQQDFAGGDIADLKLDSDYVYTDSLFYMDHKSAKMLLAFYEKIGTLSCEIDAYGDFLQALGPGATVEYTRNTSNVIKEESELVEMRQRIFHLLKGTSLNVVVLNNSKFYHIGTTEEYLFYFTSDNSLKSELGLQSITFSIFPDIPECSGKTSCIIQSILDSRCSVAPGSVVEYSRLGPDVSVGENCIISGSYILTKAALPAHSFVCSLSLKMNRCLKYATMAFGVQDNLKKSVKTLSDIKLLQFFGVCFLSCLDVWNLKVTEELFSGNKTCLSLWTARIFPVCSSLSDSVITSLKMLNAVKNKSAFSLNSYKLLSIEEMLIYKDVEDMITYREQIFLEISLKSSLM
inactive: [1] -0.006 | [2] -0.004 | [3] -0.057 | [4] 0.029 | [5] -0.014 | [6] -0.105 | [7] -0.036 | [8] 0.046 | [9] 0.035 | [10] -0.03

EEF1A1P5 (UniProt Q5VTE0)
inactive: [1] -0.055 | [2] 0.005 | [3] -0.172 | [4] -0.083 | [5] 0.005 | [6] -0.054 | [7] 0.008 | [8] 0.016 | [9] 0.006 | [10] -0.013

FBXO30 (UniProt Q8TB52)
Sequence of UniProt Q8TB52 (Q8TB52 whole entry, looked up): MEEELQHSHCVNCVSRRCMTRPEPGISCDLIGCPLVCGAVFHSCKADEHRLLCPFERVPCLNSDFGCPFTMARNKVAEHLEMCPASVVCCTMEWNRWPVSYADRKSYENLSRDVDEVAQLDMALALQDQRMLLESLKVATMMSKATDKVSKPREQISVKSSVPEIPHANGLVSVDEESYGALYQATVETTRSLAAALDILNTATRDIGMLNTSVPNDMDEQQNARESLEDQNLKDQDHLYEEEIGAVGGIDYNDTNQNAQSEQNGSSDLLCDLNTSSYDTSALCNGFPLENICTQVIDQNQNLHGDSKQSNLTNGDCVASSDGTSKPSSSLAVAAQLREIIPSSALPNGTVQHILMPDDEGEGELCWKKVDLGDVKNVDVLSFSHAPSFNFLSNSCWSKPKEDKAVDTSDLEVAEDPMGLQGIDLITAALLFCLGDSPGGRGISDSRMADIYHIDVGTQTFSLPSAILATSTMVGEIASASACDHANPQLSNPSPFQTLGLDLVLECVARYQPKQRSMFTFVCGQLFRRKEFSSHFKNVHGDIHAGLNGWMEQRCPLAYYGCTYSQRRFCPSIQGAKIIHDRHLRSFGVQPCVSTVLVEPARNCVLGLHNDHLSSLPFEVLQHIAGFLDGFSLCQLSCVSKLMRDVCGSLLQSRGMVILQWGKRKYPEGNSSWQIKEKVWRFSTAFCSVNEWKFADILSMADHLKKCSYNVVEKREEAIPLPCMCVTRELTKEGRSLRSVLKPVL
inactive: [1] 0.015 | [2] -0.032 | [3] 0.012 | [4] 0.067 | [5] 0.02 | [6] 0.001 | [7] 0.012 | [8] -0.008 | [9] -0.017 | [10] 0.005

EGLN1 (UniProt Q9GZT9)
inactive: [1] 0.006 | [2] 0.007 | [3] -0.045 | [4] -0.066 | [5] 0.03 | [6] -0.048 | [7] -0.05 | [8] 0.044 | [9] 0.039 | [10] 0.006

ENY2 (UniProt Q9NPA8)
inactive: [1] -0.054 | [2] -0.002 | [3] 0.045 | [4] 0.007 | [5] 0.033 | [6] -0.03 | [7] 0.085 | [8] -0.03 | [9] -0.022 | [10] -0.007

FOXK1 (UniProt P85037)
inactive: [1] -0.006 | [2] -0.014 | [3] -0.065 | [4] -0.038 | [5] 0.004 | [6] -0.031 | [7] -0.042 | [8] -0.002 | [9] -0.011 | [10] 0.007

FOXJ3 (UniProt Q9UPW0)
Sequence of UniProt Q9UPW0 (Q9UPW0 whole entry, looked up): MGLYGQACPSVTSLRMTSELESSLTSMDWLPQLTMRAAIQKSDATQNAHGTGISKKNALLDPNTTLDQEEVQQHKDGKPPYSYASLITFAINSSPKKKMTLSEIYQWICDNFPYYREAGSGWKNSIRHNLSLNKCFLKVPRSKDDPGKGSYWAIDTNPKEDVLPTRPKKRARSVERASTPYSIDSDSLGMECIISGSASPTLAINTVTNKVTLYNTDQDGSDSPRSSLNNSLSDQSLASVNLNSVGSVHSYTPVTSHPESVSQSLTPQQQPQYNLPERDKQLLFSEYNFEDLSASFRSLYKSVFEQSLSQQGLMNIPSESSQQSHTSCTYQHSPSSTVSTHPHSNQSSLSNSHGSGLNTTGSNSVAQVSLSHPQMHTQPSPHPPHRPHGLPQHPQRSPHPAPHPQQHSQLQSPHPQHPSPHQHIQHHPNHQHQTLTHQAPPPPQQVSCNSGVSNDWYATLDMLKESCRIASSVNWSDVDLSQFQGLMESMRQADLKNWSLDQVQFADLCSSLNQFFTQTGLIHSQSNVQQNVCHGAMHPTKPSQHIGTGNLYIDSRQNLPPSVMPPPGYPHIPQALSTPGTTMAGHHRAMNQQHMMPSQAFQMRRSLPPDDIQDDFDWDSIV
inactive: [1] 0.156 | [2] -0.053 | [3] -0.013 | [4] -0.008 | [5] -0.063 | [6] -0.055 | [7] -0.017 | [8] 0.042 | [9] 0.017 | [10] -0.115

ESPL1 (UniProt Q14674)
inactive: [1] -0.013 | [2] 0.006 | [3] 0.044 | [4] 0.054 | [5] 0.02 | [6] 0.066 | [7] -0.024 | [8] 0.021 | [9] -0.014 | [10] -0.055

FECH isoform 2 (UniProt P22830)
Sequence of UniProt P22830 (P22830 whole entry, looked up): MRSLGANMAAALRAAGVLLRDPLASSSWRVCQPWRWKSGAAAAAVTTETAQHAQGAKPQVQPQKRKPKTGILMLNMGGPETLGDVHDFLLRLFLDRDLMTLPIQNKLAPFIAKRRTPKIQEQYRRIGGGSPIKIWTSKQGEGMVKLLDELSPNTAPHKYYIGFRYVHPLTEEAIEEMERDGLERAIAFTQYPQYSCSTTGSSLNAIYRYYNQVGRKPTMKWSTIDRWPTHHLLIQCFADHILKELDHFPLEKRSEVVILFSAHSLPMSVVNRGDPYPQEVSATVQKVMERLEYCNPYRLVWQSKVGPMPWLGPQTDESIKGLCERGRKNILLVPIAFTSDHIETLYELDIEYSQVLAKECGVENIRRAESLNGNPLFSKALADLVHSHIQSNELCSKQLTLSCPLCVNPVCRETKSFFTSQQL
inactive: [1] 0.796 | [2] 0 | [3] 0.353 | [4] 0.364 | [5] 0.009 | [6] 0.333 | [7] -0.007 | [8] -0.013 | [9] 0.139 | [10] 0.053

ELAVL1 isoform 2 (UniProt Q15717)
Sequence of UniProt Q15717 (Q15717 whole entry, looked up): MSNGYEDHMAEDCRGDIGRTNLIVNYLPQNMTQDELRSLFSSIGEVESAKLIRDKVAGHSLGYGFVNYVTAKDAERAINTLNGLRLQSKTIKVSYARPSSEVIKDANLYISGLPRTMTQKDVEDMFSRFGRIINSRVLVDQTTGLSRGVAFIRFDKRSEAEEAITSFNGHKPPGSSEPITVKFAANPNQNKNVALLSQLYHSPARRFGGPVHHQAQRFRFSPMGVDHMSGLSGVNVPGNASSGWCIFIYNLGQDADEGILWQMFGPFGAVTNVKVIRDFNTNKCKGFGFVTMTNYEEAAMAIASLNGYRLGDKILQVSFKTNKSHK
inactive: [1] -0.035 | [2] -0.014 | [3] -0.029 | [4] -0.009 | [5] 0.037 | [6] -0.079 | [7] 0.003 | [8] 0.034 | [9] 0.008 | [10] 0.03

FUBP3 (UniProt Q96I24)
inactive: [1] -0.201 | [2] -0.016 | [3] -0.094 | [4] 0.012 | [5] 0.01 | [6] -0.029 | [7] -0.009 | [8] 0.043 | [9] -0.005 | [10] 0.032

Reference: the supplement of paper PMC10849652
